High-throughput results: PubChem, Center for Chemical Genomics, University of Michigan
Only a selection was taken, and hits are over-represented in it overall.
Dicer inh: inhibitors of human Dicer processing of pre-microRNA | cat-ELCCA pre-miR-21 Dicer processing, chemiluminescence; active compounds read high | 47,000 compounds, 6% hits | z-score at 25 µM | AID 1347074; in the data active = z-score above about 3, passing the limit was not always enough;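 note: higher signal means more uncleaved substrate so more Dicer inhibition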
Target sequence (Q9UPY3 whole entry, looked up): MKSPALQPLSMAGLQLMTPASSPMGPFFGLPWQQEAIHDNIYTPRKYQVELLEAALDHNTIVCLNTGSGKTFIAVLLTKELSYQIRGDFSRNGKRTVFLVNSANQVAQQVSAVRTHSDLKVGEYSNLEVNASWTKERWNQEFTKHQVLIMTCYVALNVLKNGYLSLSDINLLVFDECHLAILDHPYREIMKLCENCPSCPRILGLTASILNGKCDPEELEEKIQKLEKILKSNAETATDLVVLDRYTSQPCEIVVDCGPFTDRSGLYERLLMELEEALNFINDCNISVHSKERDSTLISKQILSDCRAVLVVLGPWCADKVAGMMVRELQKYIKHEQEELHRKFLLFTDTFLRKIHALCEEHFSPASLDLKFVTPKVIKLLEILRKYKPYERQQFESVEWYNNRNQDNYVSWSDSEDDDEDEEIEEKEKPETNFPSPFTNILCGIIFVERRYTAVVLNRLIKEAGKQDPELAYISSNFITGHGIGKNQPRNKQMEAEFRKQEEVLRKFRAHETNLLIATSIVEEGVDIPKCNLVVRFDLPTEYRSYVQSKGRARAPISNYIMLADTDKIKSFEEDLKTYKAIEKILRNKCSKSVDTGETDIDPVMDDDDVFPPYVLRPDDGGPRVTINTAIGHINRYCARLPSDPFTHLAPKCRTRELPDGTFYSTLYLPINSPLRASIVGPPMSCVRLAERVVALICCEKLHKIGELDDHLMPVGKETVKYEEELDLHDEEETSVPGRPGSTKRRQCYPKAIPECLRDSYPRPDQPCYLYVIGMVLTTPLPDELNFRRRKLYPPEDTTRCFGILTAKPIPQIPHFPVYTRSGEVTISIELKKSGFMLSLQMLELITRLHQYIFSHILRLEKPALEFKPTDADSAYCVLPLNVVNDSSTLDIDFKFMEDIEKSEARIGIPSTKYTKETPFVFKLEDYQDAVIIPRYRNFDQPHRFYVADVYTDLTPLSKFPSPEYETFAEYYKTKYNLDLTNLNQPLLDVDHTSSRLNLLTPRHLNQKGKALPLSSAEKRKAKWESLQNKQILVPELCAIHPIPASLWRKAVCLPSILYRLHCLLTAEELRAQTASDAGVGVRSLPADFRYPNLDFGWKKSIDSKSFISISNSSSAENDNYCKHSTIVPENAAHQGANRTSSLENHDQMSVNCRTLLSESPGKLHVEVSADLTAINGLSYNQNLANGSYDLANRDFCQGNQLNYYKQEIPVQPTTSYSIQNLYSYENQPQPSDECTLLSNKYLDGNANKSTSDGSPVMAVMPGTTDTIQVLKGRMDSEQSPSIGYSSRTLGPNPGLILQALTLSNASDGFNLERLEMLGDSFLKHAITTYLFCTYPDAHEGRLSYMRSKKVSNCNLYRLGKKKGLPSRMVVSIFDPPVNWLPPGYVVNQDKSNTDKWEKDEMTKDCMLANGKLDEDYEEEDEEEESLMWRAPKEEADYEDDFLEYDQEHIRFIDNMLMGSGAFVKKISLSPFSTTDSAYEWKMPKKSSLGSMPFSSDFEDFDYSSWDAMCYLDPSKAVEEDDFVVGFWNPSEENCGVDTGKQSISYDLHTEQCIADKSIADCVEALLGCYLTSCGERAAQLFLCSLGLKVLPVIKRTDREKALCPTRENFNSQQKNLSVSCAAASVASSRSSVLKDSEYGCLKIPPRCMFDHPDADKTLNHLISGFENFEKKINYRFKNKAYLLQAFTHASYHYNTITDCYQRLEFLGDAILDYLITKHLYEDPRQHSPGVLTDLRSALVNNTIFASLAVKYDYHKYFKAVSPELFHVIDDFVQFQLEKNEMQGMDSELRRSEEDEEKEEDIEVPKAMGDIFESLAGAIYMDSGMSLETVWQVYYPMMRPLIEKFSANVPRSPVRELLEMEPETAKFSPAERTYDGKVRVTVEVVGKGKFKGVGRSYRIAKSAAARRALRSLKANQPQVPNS
Hits are given with their value; . = inactive.

SMILES	Dicer inh
O=[N+]([O-])C1=Cc2cc(Cl)cc(Cl)c2OC1c1ccc(F)cc1 (stereo unspecified)	5.2
COc1cc(/C=C2\N=C(C)OC2=O)cc(OC)c1	.
Cc1cc(Cl)ccc1NC(c1cccnc1)c1ccc2cccnc2c1O (stereo unspecified)	11
Cc1nc(N2CCOCC2)[nH]c(=O)c1Cc1c(F)cccc1Cl	.
COc1ccc(C(=O)CCC(=O)CCC(=O)O)cc1	.
COc1ccc(O)c(C2=NN3C(C2)c2ccccc2OC3c2ccc(F)cc2)c1 (stereo unspecified)	.
Cc1nn2c3c(cnc2c1-c1ccc(Cl)cc1)C(=O)CC(c1cccs1)C3 (stereo unspecified)	.
NC(=O)C1(N2CCCCC2)CCN(S(=O)(=O)c2ccc3c(c2)OCC3)CC1	.
CCc1oc(C(=O)O)cc1CN(CC)CC	.
CC(C)(C)c1cc2nc(C(F)(F)F)cc(N/N=C/c3ccccc3)n2n1	.
Cc1[nH]c2[nH]n(-c3ccccc3)c(=O)c2c(=O)c1CCC(C)C	.
COc1cc(/C=N/NC(=S)NC2CC3C=CC2C3)ccc1C (stereo unspecified)	.
O=C(Nc1cccc2cccnc12)c1cccs1	.
Cc1cc(C)c(Nc2nc3cc(Br)cc(C)c3s2)c(C)c1	3.8
NC(=O)CSc1nc2ccccc2c(=O)[nH]1	.
O=S(=O)(Oc1ccccc1)c1cc(Br)c(Br)s1	.
CCOC(=O)c1c(C)c2c(=O)[nH]cnc2n1-c1ccccc1	.
Cc1nnc2sc(-c3cccc(F)c3)nn12	.
Oc1cc2c(cc1C(c1ccc(C(F)(F)F)cc1)N1CCCC1)OCO2 (stereo unspecified)	.
CCOC(=O)C(Cc1c(C)[nH]c2ccccc12)C(=O)OCC	.
CCCn1c(NCc2cc(Cl)ccc2O)nc2ccccc21	.
CCCCOc1ccc(C2c3c(oc4ccccc4c3=O)C(=O)N2c2ccccn2)cc1OCC (stereo unspecified)	4.61
CC1CN=C(N(C(=O)Nc2cccc(Cl)c2)c2ccc(Cl)cc2)S1 (stereo unspecified)	.
CCCCc1c(O)nc(SCCN2CCOCC2)n(-c2ccccc2)c1=O	.
C/C(Cc1nnn(-c2cc(C)on2)n1)=N\OS(=O)(=O)c1ccc(Cl)cc1	.
SMILES	Dicer inh
ON/C=N/c1nc2c(s1)CCc1ccccc1-2	.
CC(C)S(=O)(=O)c1nnn(-c2cc(Cl)cc(Cl)c2)c1N	.
NC(=O)c1c(NC(=O)c2ccc(F)cc2)sc2c1CCCC2	.
O=c1c2ccccc2c(-c2ccccc2)nn1CCc1ccccc1	.
O=C(Nc1ccncc1)c1cc([N+](=O)[O-])ccc1Sc1ccccn1	.
COCn1c(COc2ccc3ccccc3c2)nc2ccccc21	.
Nc1nc(-c2cccnc2)nn1C(=O)Cc1ccccc1	8.25
COc1ccccc1CN1CCN(Cc2c[nH]c3ccccc23)CC1	.
COc1ccc(Cl)cc1NC(=O)c1cnn2c1NC(c1ccco1)CC2C(F)(F)F (stereo unspecified)	3
Cc1ccc(S(=O)(=O)Nc2nc3n(n2)C(c2ccccc2)C=C(c2ccccc2)N3)cc1 (stereo unspecified)	.
O=C1c2oc3ccccc3c(=O)c2C(c2cccc(Cl)c2)N1c1ccccn1 (stereo unspecified)	.
COc1cccc(NC(=O)Nc2ccc(Oc3c(Cl)cccc3Cl)nc2)c1	.
CCOC(=O)c1nc2sc3c(c2c(=O)[nH]1)CCCC3	.
COc1cc(OCc2ccccc2)ccc1CN1CCC(c2ccccc2OC)CC1	.
CC(C)C(=O)N(c1ccc2oc(=O)sc2c1)S(=O)(=O)c1ccccc1	.
CN(CCc1ccccn1)Cc1cccc(F)c1	3.5
COc1ccccc1-c1nn(-c2ncccc2C(F)(F)F)c(=O)o1	.
CNS(=O)(=O)Cc1ccc([N+](=O)[O-])cc1	.
COc1ccc(-c2noc(-c3cccs3)n2)cc1	3.91
O=C(NCCCN1CCN(Cc2ccccc2)CC1)c1cn2cc(C(F)(F)F)cc(Cl)c2n1	.
CCCOC(=O)CN1C(=O)C2C3c4ccccc4C(c4ccccc43)C2C1=O (stereo unspecified)	.
CCOC(=O)C(NC(=O)CC)(Nc1ccc(F)cc1)C(F)(F)F (stereo unspecified)	.
O=C(O)c1cc(-c2cccnc2)nc2ccccc12	.
O=C1C2C(c3ccccc3)OC3(C(=O)c4ccccc4C3=O)C2C(=O)N1Cc1ccc(Cl)cc1 (stereo unspecified)	.
Cc1ccc(C2Nn3c(C)nnc3SC2C(=O)Nc2ccc(C)c(C)c2)cc1 (stereo unspecified)	.
SMILES	Dicer inh
CCCNC(=O)CN1C(=O)NC2NC(=O)NC21 (stereo unspecified)	4
Cc1cc(Sc2nnc(N)s2)c2ccccc2n1	.
COC(=O)C1=C(C)NC2=C(C(=O)CC(C)(C)C2)C1c1ccc(OCc2ccccc2)cc1OC (stereo unspecified)	.
Cc1cccc(NC(c2ccccc2C)c2ccc3ccc(C)nc3c2O)n1 (stereo unspecified)	5.3
C=CCOc1ccc(/C(O)=C2/C(=O)C(=O)N(CCCN(C)C)C23C(=O)N(C)c2ccccc23)cc1C (stereo unspecified)	.
Cc1nc(C)c(-c2ccn(C(=O)c3ccc(Cl)cc3)n2)o1	.
CCOC(=O)CNC(=O)c1cccnc1Sc1ccc(C)cc1	.
Cc1nc2ccc(Br)cc2c(=O)n1-c1ccccc1N1CCCCC1	.
Oc1c(C(c2ccncc2)N2CCOCC2)cc(Cl)c2cccnc12 (stereo unspecified)	.
O=S(=O)(NCCCn1ccnc1)c1ccc2c(c1)OCCO2	.
O=c1nc(/C=C/c2ccc(-c3cccc(F)c3)o2)cc(C(F)(F)F)[nH]1	3.13
CSc1nc(-c2ccco2)nn1C(=O)c1ccc(C)cc1	3.21
CC(=O)c1sc(-c2ccccc2)cc1NC(=O)CN1CCN(C(=O)c2ccc(C)cc2)CC1	.
CCN(C(=O)c1cnc(NC)cc1C(F)(F)F)c1ccc(Cl)cc1Cl	.
Cc1c(C#N)c(NC(=O)c2ccc(Cl)cc2)n(Cc2cccc(Cl)c2)c1C	.
NC(=O)C1(N2CCCCC2)CCN(S(=O)(=O)c2ccc3c(c2)OCCCO3)CC1	.
Cc1cc(NC(=O)CC2(CC(=O)O)CCCC2)n(C)n1	3.42
O=C1c2oc3ccccc3c(=O)c2C(c2cccc(O)c2)N1c1nccs1 (stereo unspecified)	.
COC(=S)Nc1ccc(C(C)C)cc1	.
O=C(CSCCc1ccccn1)Nc1ccccc1Br	.
CSc1sc(C#N)c2c1C(O)CCC2 (stereo unspecified)	.
Clc1ccccc1OCc1nc(-c2cccnc2)no1	.
COc1cccc2c1OC(c1ccc(F)cc1)C([N+](=O)[O-])=C2 (stereo unspecified)	3.9
S=C(Nc1ccccc1Cl)N1CCc2ccccc2C1	.
COc1ccc(CCN2C(=O)c3cccc4c(Br)ccc(c34)C2=O)cc1OC	.
CCn1nc(-c2cccs2)cc1C(=O)NC(C)C	.
CCCN1C(=O)C2(/C(=C(/O)c3ccc(C)cc3)C(=O)C(=O)N2CCCOC)c2ccccc21 (stereo unspecified)	.
O=C(COc1ccc(Cl)cc1)Nc1c[nH]c(=O)[nH]c1=O	4.13
O=C(Oc1nsnc1N1CCOCC1)N1CCCCC1	.
